# Assay results taken from PubChem BioAssay AID1159580 (chemical genetic matrix, 2015).
# Values joined by “and” are separate entries in the source; they are usually repeats but may differ in a detail not shown here. Identical values can stand only once. Out of some 5,500 compounds screened, about 2,000 (36%) were called active. Not shown: some 18% with an inconclusive outcome. No stated cut-off is given here; in the data, active means normalized growth mostly below about 0.91 (no sharp cut-off); inconclusive means no clear call, values can overlap the other calls; inactive means mostly above about 0.92. Some of the results follow.
# Assay: chemical genetic growth profiling, strain panel (AID 1159580);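 further: tested at 20 µM; growth read once vehicle control cultures reached saturation at 30 °C; 1 = growth at the plate median or of vehicle wells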
# Conditions: S. cerevisiae deletion strains, growth OD
smiles,measurement,setting,value
CN1CCc2cccc3c2C1Cc1ccc(O)c(O)c1-3 (stereo not drawn),normalized growth,"locus YAL013W, strain DEP1, stronger effect = lower value",1.01 (inactive)
same,normalized growth,"locus YAL021C, strain ccr4, stronger effect = lower value",0.83 (active)
same,normalized growth,"locus YAL026C, strain drs2, stronger effect = lower value",0.862 (active)
same,normalized growth,"locus YAL030W, strain snc1, stronger effect = lower value",0.866 (active)
same,normalized growth,"locus YAL040C, strain CLN3, stronger effect = lower value",0.989 (inactive)
same,normalized growth,"locus YBL061C, strain skt5, stronger effect = lower value",0.865 (active)
same,normalized growth,"locus YBR009C, strain hhf1, stronger effect = lower value",0.929 (inactive)
same,normalized growth,"locus YBR021W, strain FUR4, stronger effect = lower value",1.01 (inactive)
same,normalized growth,"locus YBR023C, strain chs3, stronger effect = lower value",0.85 (active)
same,normalized growth,"locus YBR171W, strain sec66, stronger effect = lower value",0.949 (inactive)
same,normalized growth,"locus YBR229C, strain ROT2, stronger effect = lower value",1.01 (inactive)
same,normalized growth,"locus YBR231C, strain swc5, stronger effect = lower value",0.785 (active)
same,normalized growth,"locus YBR279W, strain paf1, stronger effect = lower value",0.924 (active)
same,normalized growth,"locus YCL011C, strain gbp2, stronger effect = lower value",0.883 (active)
same,normalized growth,"locus YCL016C, strain dcc1, stronger effect = lower value",0.925 (inactive)
same,normalized growth,"locus YCL029C, strain bik1, stronger effect = lower value",0.995 (inactive)
same,normalized growth,"locus YCL061C, strain MRC1 (second series), stronger effect = lower value",0.611 (active)
same,normalized growth,"locus YCL069W, strain vba3, stronger effect = lower value",0.978 (inactive)
same,normalized growth,"locus YCR088W, strain abp1, stronger effect = lower value",0.986 (inactive)
same,normalized growth,"locus YDL005C, strain med2, stronger effect = lower value",1.02 (inactive)
same,normalized growth,"locus YDL035C, strain GPR1, stronger effect = lower value",1.04 (inactive)
same,normalized growth,"locus YDL040C, strain nat1, stronger effect = lower value",0.977 (inactive)
same,normalized growth,"locus YDL074C, strain BRE1, stronger effect = lower value",1.01 (inactive)
same,normalized growth,"locus YDL101C, strain DUN1, stronger effect = lower value",1.01 (inactive)
same,normalized growth,"locus YDL134C, strain PPH21, stronger effect = lower value",1.03 (inactive)
same,normalized growth,"locus YDL185W, strain tfp1, stronger effect = lower value",1 (inactive)
same,normalized growth,"locus YDL192W, strain arf1, stronger effect = lower value",0.997 (inactive)
same,normalized growth,"locus YDR001C, strain nth1, stronger effect = lower value",1.01 (inactive)
same,normalized growth,"locus YDR069C, strain doa4, stronger effect = lower value",0.573 (active)
same,normalized growth,"locus YDR101C, strain arx1, stronger effect = lower value",0.973 (inactive)
same,normalized growth,"locus YDR137W, strain rgp1, stronger effect = lower value",0.996 (inactive)
same,normalized growth,"locus YDR159W, strain sac3, stronger effect = lower value",0.987 (inactive)
same,normalized growth,"locus YDR162C, strain NBP2, stronger effect = lower value",1.03 (inactive)
same,normalized growth,"locus YDR195W, strain ref2",1.02 (inactive)
same,normalized growth,"locus YDR297W, strain sur2, stronger effect = lower value",0.88 (active)
same,normalized growth,"locus YDR318W, strain mcm21, stronger effect = lower value",0.992 (inactive)
same,normalized growth,"locus YDR334W, strain swr1, stronger effect = lower value",0.873 (active)
same,normalized growth,"locus YDR335W, strain msn5, stronger effect = lower value",0.923 (inactive)
same,normalized growth,"locus YDR363W, strain ESC2, stronger effect = lower value",0.823 (active)
same,normalized growth,"locus YDR388W, stronger effect = lower value",0.993 (inactive)
same,normalized growth,"locus YDR392W, strain spt3, stronger effect = lower value",0.534 (active)
same,normalized growth,"locus YDR502C, strain sam2, stronger effect = lower value",0.999 (inactive)
same,normalized growth,"locus YEL003W, strain gim4, stronger effect = lower value",0.942 (inactive)
same,normalized growth,"locus YEL037C, strain rad23, stronger effect = lower value",0.962 (inactive)
same,normalized growth,"locus YEL061C, strain CIN8 (second series), stronger effect = lower value",0.971 (inactive)
same,normalized growth,"locus YEL061C, strain CIN8, stronger effect = lower value",1.01 (inactive)
same,normalized growth,"locus YER002W, strain NOP16, stronger effect = lower value",0.982 (inactive)
same,normalized growth,"locus YER015W, strain faa2, stronger effect = lower value",0.784 (active)
same,normalized growth,"locus YER016W, strain bim1, stronger effect = lower value",0.979 (inactive)
same,normalized growth,"locus YER110C, stronger effect = lower value",0.985 (inactive)
same,normalized growth,"locus YER111C, strain swi4, stronger effect = lower value",0.996 (inactive)
same,normalized growth,"locus YER155C, strain BEM2 (second series), stronger effect = lower value",0.861 (active)
same,normalized growth,"locus YER155C, strain BEM2, stronger effect = lower value",1 (inactive)
same,normalized growth,"locus YER167W, strain BCK2, stronger effect = lower value",1.03 (inactive)
same,normalized growth,"locus YFR010W, strain ubp6, stronger effect = lower value",0.882 (active)
same,normalized growth,"locus YGL078C, strain dbp3, stronger effect = lower value",0.983 (inactive)
same,normalized growth,"locus YGL086W, strain mad1, stronger effect = lower value",1 (inactive)
same,normalized growth,"locus YGL167C, strain pmr1, stronger effect = lower value",0.985 (inactive)
same,normalized growth,"locus YGL173C, strain kem1, stronger effect = lower value",0.725 (active)
same,normalized growth,"locus YGL227W, strain vid30, stronger effect = lower value",1.02 (inactive)
same,normalized growth,"locus YGL240W, strain doc1, stronger effect = lower value",0.929 (inactive)
same,normalized growth,"locus YGL248W, strain PDE1, stronger effect = lower value",1.01 (inactive)
same,normalized growth,"locus YGL253W, strain hxk2, stronger effect = lower value",0.969 (inactive)
same,normalized growth,"locus YGR135W, strain pre9, stronger effect = lower value",1 (inactive)
same,normalized growth,"locus YGR229C, strain SMI1, stronger effect = lower value",1.02 (inactive)
same,normalized growth,"locus YGR252W, strain gcn5, stronger effect = lower value",1.01 (inactive)
same,normalized growth,"locus YHR013C, strain ard1, stronger effect = lower value",0.818 (active)
same,normalized growth,"locus YHR027C, strain rpn1, stronger effect = lower value",0.826 (active)
same,normalized growth,"locus YHR030C, strain SLT2, stronger effect = lower value",1.01 (inactive) and 1.02 (inactive)
same,normalized growth,"locus YHR079C, strain IRE1 (second series), stronger effect = lower value",0.994 (inactive)
same,normalized growth,"locus YHR079C, strain IRE1, stronger effect = lower value",1.05 (inactive)
same,normalized growth,"locus YHR094C, strain hxt1, stronger effect = lower value",0.99 (inactive)
same,normalized growth,"locus YHR129C, strain ARP1, stronger effect = lower value",1.01 (inactive)
same,normalized growth,"locus YHR142W, strain chs7, stronger effect = lower value",0.867 (active)
same,normalized growth,"locus YHR200W, strain rpn10, stronger effect = lower value",0.997 (inactive)
same,normalized growth,"locus YIL066C, strain RNR3, stronger effect = lower value",1.03 (inactive)
same,normalized growth,"locus YIL073C, strain SPO22, stronger effect = lower value",1.03 (inactive)
same,normalized growth,"locus YIL125W, strain kgd1, stronger effect = lower value",0.989 (inactive)
same,normalized growth,"locus YIR030C, strain dcg1, stronger effect = lower value",1 (inactive)
same,normalized growth,"locus YJL092W, strain hpr5, stronger effect = lower value",0.979 (inactive)
same,normalized growth,"locus YJL095W, strain BCK1 (second series), stronger effect = lower value",0.906 (active)
same,normalized growth,"locus YJL095W, strain BCK1, stronger effect = lower value",0.998 (inactive) and 1.04 (inactive)
same,normalized growth,"locus YJL115W, strain asf1, stronger effect = lower value",0.999 (inactive)
same,normalized growth,"locus YJL129C, strain trk1, stronger effect = lower value",1.07 (inactive)
same,normalized growth,"locus YJL134W, strain LCB3, stronger effect = lower value",1 (inactive)
same,normalized growth,"locus YJL154C, strain vps35, stronger effect = lower value",1.01 (inactive)
same,normalized growth,"locus YJL164C, strain tpk1, stronger effect = lower value",0.874 (active)
same,normalized growth,"locus YJL166W, strain qcr8, stronger effect = lower value",0.742 (active)
same,normalized growth,"locus YJL168C, strain set2, stronger effect = lower value",0.989 (inactive)
same,normalized growth,"locus YJL187C, strain SWE1 (second series), stronger effect = lower value",1.01 (inactive)
same,normalized growth,"locus YJL187C, strain SWE1, stronger effect = lower value",0.887 (active)
same,normalized growth,"locus YJR043C, strain POL32, stronger effect = lower value",1.03 (inactive)
same,normalized growth,"locus YJR066W, strain TOR1, stronger effect = lower value",0.989 (inactive)
